Screening data: PubChem BioAssay, National Center for Advancing Translational Sciences (NCATS)
Sampled rows, rich in hits. Any-hit rate of the full collection: about 3.2%.
Tau FP inhib – qHTS for Inhibitors of Tau Fibril Formation, Fluorescence Polarization | Potency, µM (top dose mostly 57.7 µM), for the others: at the top dose activity, negative = inhibition, actives largely listed as inhibitors | K18 P301L tau heparin fibrillization, Alexa594 FP, 6 h | Microtubule-associated protein tau (Homo sapiens), P10636 | 0.39% of 280,000 active; further: potency means the concentration at half of the fitted maximal effect; on the % scale 0 is the no-effect control and ±100 the full control effect; nearly all actives have a fitted effect of over 55% in size
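K18 P301L tau (15 uM unlabeled/0.24 uM Alexa 594-labeled, final) + compound + heparin 20 uM final; 100 mM NaOAc pH 7; 6 hr 37 C; ThT 30 uM final added, 1 hr RT; FP ex 555/em 632 nm.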
LMNA splice mod – qHTS Assay for Modulators of Lamin A Splicing; Potency, µM (series often up to 46.1 µM), for the others: top-dose ratio change, negative = inhibition, actives largely listed as inhibitors; 0.01% of 200,000 active; HeLa LMNA splicing GFP/RFP minigene ratio, 48 h; active means well fitted inhibition curve with a large enough effect in the signal ratio, with a control signal flat, not every such curve was filed as active; inconclusive means small, poorly fitted or top-dose-only effect, or effect the other way, or a change in a side signal; the % refers to the signal ratio; further: potency means the concentration at half of the fitted maximal effect; on the % scale 0 is the no-effect control and ±100 the full control effect
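S3 HeLa cells stably expressing lamin A-EGFP splicing minigene plus DsRed2, 600 cells/well, 48 h compound exposure at 37C. Laser-scanning cytometry; analysed as GFP (500-530 nm)/RFP (575-640 nm) total intensity ratio; 0.5% DMSO vehicle.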
CBFb RUNX1 block – qHTS Assay for Compounds Blocking the Interaction Between CBF-beta and RUNX1 for the Treatment of Acute Myeloid Leukemia. Runt-related transcription factor 1 (Homo sapiens) + Core-binding factor subunit beta …. AlphaScreen CBFb-His/RUNX1-biotin binding, biochemical. Potency, µM (top dose mostly 59.8 µM), inactives show top-dose activity, negative = inhibition, usual class: inhibitors. 230,000 tested, under 10 active. AID 1477, 2009; further: % of control where 0% means no effect
Target sequence (Q01196 whole entry, looked up): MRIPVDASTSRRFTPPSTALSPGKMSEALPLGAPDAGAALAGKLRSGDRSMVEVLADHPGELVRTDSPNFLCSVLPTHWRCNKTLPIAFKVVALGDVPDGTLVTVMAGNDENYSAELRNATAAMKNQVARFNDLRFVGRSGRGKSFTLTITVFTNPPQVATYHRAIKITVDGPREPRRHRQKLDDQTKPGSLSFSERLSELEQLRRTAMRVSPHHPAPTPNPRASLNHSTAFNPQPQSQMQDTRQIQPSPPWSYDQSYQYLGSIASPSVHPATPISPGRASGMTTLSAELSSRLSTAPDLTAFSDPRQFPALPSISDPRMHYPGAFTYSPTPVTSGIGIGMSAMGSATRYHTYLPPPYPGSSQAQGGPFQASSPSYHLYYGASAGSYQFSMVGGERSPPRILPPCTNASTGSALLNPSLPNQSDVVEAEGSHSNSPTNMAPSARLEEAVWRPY
Target sequence (Q13951 whole entry, looked up): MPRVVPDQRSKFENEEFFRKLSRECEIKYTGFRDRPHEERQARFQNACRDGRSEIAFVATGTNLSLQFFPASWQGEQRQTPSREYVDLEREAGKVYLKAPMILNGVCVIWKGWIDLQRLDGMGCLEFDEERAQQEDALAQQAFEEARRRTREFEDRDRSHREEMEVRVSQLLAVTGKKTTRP
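Read-out: AlphaScreen. Format: His-CBF-beta with biotinylated RUNX1 (30 nM each) preincubated 20 min, compound 15 min, Ni-chelate plus streptavidin beads 90 min; room temperature throughout.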
Tau fluor counter – Counterscreen qHTS for Inhibitors of Tau Fibril Formation, Fluorescence Polarization. 0.93% of 280,000 active. AID 1463, 2008. Potency, µM (top dose mostly 57.7 µM), for the others: at the highest dose activity change, negative = decrease. tau K18 P301L Alexa594 fluorescence, heparin fibrillization; further: potency means the concentration at half of the fitted maximal effect; on the % scale 0 is the no-effect control and ±100 the full control effect; nearly all actives have a fitted effect of over 55% in size
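Human tau K18 P301L (15 uM unlabeled, 0.24 uM Alexa 594-labeled) in 100 mM sodium acetate pH 7 with 20 uM heparin, 6 hr at 37 C. ThT 30 uM added, 1 hr ambient; Alexa 594 FP and total fluorescence read at 555/632 nm.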
JMJD2E inh – qHTS Assay for Inhibitors of Human Jumonji Domain Containing 2E (JMJD2E); JMJD2E catalytic domain, FDH-coupled NADH fluorescence (FDH is formaldehyde dehydrogenase); Potency, µM (highest dose often 57.1 µM), inactives show at the top dose activity change, negative = inhibition, hits mostly inhibitors; 1.6% of 230,000 active; active means well fitted inhibition curve with a large enough effect, not every such curve was filed as active; inconclusive means small, poorly fitted or top-dose-only effect, or another doubt; inactive means no such curve, though single readings can be large or run the other way;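 further: potency means the concentration at half of the fitted maximal effect; 0% = wells with enzyme and -100% = buffer wells without enzyme; nearly all actives have a fitted effect of over 50% in size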
Tau fibril ThT – qHTS for Inhibitors of Tau Fibril Formation, Thioflavin T Binding; Potency, µM (doses to about 57.4 µM), for the others: top-dose activity, negative = inhibition, hits mostly inhibitors; recombinant tau K18 P301L (four-repeat tau fragment), heparin-induced fibrillization, ThT fluorescence; Microtubule-associated protein tau (Homo sapiens), P10636; 2.1% of 270,000 active; further: potency means the concentration at half of the fitted maximal effect; on the % scale 0 is the no-effect control and ±100 the full control effect; nearly all actives have a fitted effect of over 55% in size
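In this qHTS, human K18 P301L tau is incubated with compound and heparin for 6 hr at 37 C, and Thioflavin T fluorescence then reports fibril load.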
* = called active by the depositor; ? = inconclusive; nt = not tested or not shown; ! = a repeat was not active; [ ] = remark or other dose. Unless noted, the call rests on the fitted dose curve; in most records, active means well fitted curve in the direction sought with a large enough effect; inconclusive means small, poorly fitted or top-dose-only effect, or another doubt; inactive means no such curve, though single readings can be large; an effect the other way counts as inactive or inconclusive.

SMILES	Tau FP inhib	LMNA splice mod	CBFb RUNX1 block	Tau fluor counter	JMJD2E inh	Tau fibril ThT
Clc1ccc(-c2nc3ccccn3c2Nc2ccc3c(c2)OCCO3)s1	11.4%	nt	nt	6.31µM*[quencher]	nt	?
COC(=O)c1ccc(CSC(=N)N)o1	-5.3%	?	9.3%	-3.2%	6.4%	?
N#CC1=C(N)Oc2n[nH]c(-c3cccs3)c2C1c1cccs1 (stereo unspecified)	-15.4%	9.7%	-1.8%	?	-9.1%	28.2µM*
N#Cc1c(SCc2ccc(Cl)cc2)sc(C(=O)c2ccccc2)c1N	-10.0%	?	27.0%	-26.5%	?	-11.2%
COc1ncc2nc(-c3ccccc3)c(=O)n(CCc3ccccc3)c2n1	nt	2.3%	nt	nt	nt	nt
Cc1cc(O)c2c(C)c(CC(=O)NCc3ccccc3Cl)c(=O)oc2c1	-0.1%	nt	nt	-16.6%	nt	-3.6%
Nc1ccc(C(=O)O)c(O)c1	-4.4%	?	-25.3%	?	7.08µM*!	?
Cc1ccc(/C=C/C(=O)c2ccccc(=O)c2O)cc1C	-14.9%	?	?	?	28.2µM*	12.6µM*
Cc1ccc(O)c(-c2cc(-c3cccc(F)c3)n[nH]2)c1	?	-6.3%	4.2%	31.6µM*[quencher]	-8.2%	-11.8%
C[C@@]12CC(=O)C3=C(CCCC3=O)N1CCc1ccccc12	0.8%	nt	-9.2%	3.3%	5.9%	4.9%
CN(C)c1ccc(Nc2nc3ccccc3n3nnnc23)cc1	12.9%	nt	nt	11.2µM*[quencher]	nt	7.94µM*
CCOc1ccccc1Nc1nc(-c2sc(NC(=O)c3ccc([N+](=O)[O-])cc3)nc2C)cs1	?	?	-22.3%	7.94µM*[quencher]	5.6%	3.55µM*
COc1ccc(-c2c(C)c3ccc(O)c(CN4CCCC4)c3oc2=O)cc1	-1.4%	-3.0%[46 µM]	nt	-1.2%	nt	-2.4%
COc1ccc(NC(=O)/C(Cl)=C(/Cl)S(=O)Cc2ccccc2)cn1 (stereo unspecified)	?	?	-2.2%	-12.8%	-8.5%	?
CCc1ccc(N2CC(C(=O)N/N=C/c3cc([N+](=O)[O-])ccc3O)CC2=O)cc1 (stereo unspecified)	4.2%	nt	?	-18.0%	?	?
O=C(Cn1c(=O)nc(-c2ccccc2)c2cc(Cl)ccc21)NCc1ccccc1	-9.3%	4.5%[46 µM]	nt	10.7%	nt	10.0%
COc1cc(Nc2nc(SCC(=O)c3ccc(Cl)c(Cl)c3)nc3ccccc23)cc(OC)c1	14.1µM*	-6.6%[46 µM]	nt	?	nt	2.3%
Cc1ccccc1OCC(=O)NCC(c1ccc(Cl)cc1)N1CCCCC1 (stereo unspecified)	8.8%	?	nt	-2.2%	nt	-5.9%
CCc1ccc(S(=O)(=O)c2nnn3c2nc(Nc2ccc(C)c(Cl)c2)c2sccc23)cc1	?	nt	nt	-29.1%	nt	17.3%
CCCN(CCC)CC(O)CN(c1ccccc1)S(=O)(=O)c1ccc(C)cc1 (stereo unspecified)	5.1%	7.3%	-1.5%	-8.8%	9.2%	-8.5%
CC1(OC(=O)CCc2ccccc2)C(=O)C=C2C=C(c3ccc(C#N)cc3)N(CC3CC3)C=C2C1=O (stereo unspecified)	3.0%[11.6 µM]	-14.3%[9.22 µM]	-1.2%[13.1 µM]	-2.2%[11.6 µM]	?	?
COc1ccc(NC(=S)N(CCc2c(C)[nH]c3ccccc23)Cc2ccco2)cc1	12.4%	?	-1.1%[2.36 µM]	14.1µM*[quencher]	-3.0%	?
CC(=O)O[C@@]1(C(C)=O)CCC2C3C=C(Cl)C4=CC(=O)C5CC5[C@@]4(C)C3CC[C@]21C (stereo partly specified)	-5.2%	nt	4.0%	-28.9%	-1.1%	?
O=c1[nH][nH]c(-c2ccccc2O)c1C(C[N+](=O)[O-])c1ccccc1 (stereo unspecified)	8.2%	-8.9%	-15.1%	-7.6%	-19.5%	-17.7%
CC1=C(C(=O)OC(C)C)C2(O)C(=O)c3ccccc3C2(O)N1 (stereo unspecified)	?	6.9%	-13.2%	-23.2%	?	7.08µM*
